Where “and” joins values, the source holds several entries; their conditions need not be identical. Equal entries are not always repeated. About 83,000 compounds went through this panel and 20% of them were active in at least one assay; those are over-represented in the sample as a whole.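 The test compound was applied at a single concentration to cells in 96-well plates for 48 hours, and percent growth was recorded.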 Calls of active or inactive are those of the source.

In one test the test system is HOP-62 NSCLC. Briefly: NCI-60 one-dose screen, 48 h (100 = growth as untreated, 0 = no growth, -100 = all killed). Particulars: 10 µM. Here is the method:
Growth inhibition of the HOP-62 human Non-Small Cell Lung tumor cell line is measured as a screen for anti-cancer activity. Cells are grown in 96 well plates and exposed to the test compound for 48 hours. Compounds are tested at a single concentration, which is 10^-5 M for most compounds. The reported endpoint is percent growth (GI% or GIPRCNT), where numbers from 0 - 100% represent growth inhibition, and numbers from -100% - 0 represent cell death. For example, a value of 40 represents 60% growth inhibition. A value of 0 means no net growth occurred over the course of the experiment. A value of -40 indicates 40% of cells at the beginning of the experiment died by the end of the experiment. A value of -100 means all cells are dead at the end of the experiment.
NCI-60 Human Tumor Cell Lines Screen was performed using the standard one-dose NCI protocol, which is described in more detail at https://dtp.cancer.gov/discovery_development/nci-60/default.htm.
Compounds with GIPRCNT values below 10 were considered active. Activity score was based on GIPRCNT using the following formula: […]
Score is 0 for GIPRCNT values of 100 or above, 50 for GIPRCNT values of 0, and 100 for GIPRCNT values of -100.
For `CCc1ccccc1-n1c(N)c(C#N)c(-c2ccc(OC)c(OC)c2)c(C#N)c1=O`, the growth was 95.2% (inactive).
As for `CC1(C)OB(c2ccc(Cn3cc(F)c(=O)[nH]c3=O)cc2)OC1(C)C`, the growth was 104% (inactive).
As for `COc1ccc(Cl)cc1C(=O)NCCc1ccc(S(=O)(=O)NC(=O)NC2CCCCC2)cc1`, the growth was 88.3% (inactive).

The same test, now with this note: 10 µM unless noted.
Turning to `CCOC(=O)C(CNc1ccccc1)C(=O)OCC`, the growth is 90.1% (inactive).
Same read-out and setting: as for `O=C(/C=C\c1ccnc2ccccc12)c1ccc([N+](=O)[O-])cc1`, the figure is 104% (inactive) and 77.9% (inactive); as for `CCN(CC)CCC(CNc1c2ccc([N+](=O)[O-])cc2nc2cc(OC)c(OC)cc12)c1ccccc1` (stereo not given), -9.52% (active) and -86.4% (active).
As for `CCN(CC)CCC(CNc1ccnc2cc(Cl)ccc12)c1ccc(OC)cc1` (stereo not given), the growth is 83.4% (inactive) and 77.7% (inactive).
On the same count and under the same terms, as for `O=C(O)CSCc1nc2ccccc2[nH]1`, the figure is 120% (inactive).
Consider `CC1(C)[C@@H](OC(=O)CCC(=O)O)CC[C@]2(C)[C@H]3C(=O)C=C4[C@@H]5C[C@@](C)(C(=O)O)CC[C@]5(C)CC[C@@]4(C)[C@]3(C)CC[C@@H]12`, for which the growth is 103% (inactive) and -54.9% (active).
As to `CCN(CC)C(=O)c1cccnc1`, the growth is 119% (inactive).
The same measure, in the same setting: for `Cc1cc(N=Nc2ccc(C)c(N=Nc3cc(C)c(N)cc3N)c2)c(N)cc1N` the value was 60.6% (inactive) and 80.8% (inactive); for `CNc1cc(-c2cccc(OC(F)(F)F)c2)nc2ccc(N3CCCC3)cc12`, 74.6% (inactive) and 45.7% (inactive) and 33.4% (inactive); for `Cc1nn(-c2ccccc2)nc1C(=O)Nc1ccccc1C(=O)NCC1CC1`, 96.7% (inactive) and 46.1% (inactive).
For the compound `Cc1ccc(NCSc2ccc(Cl)cc2)cc1`, the growth was 112% (inactive) and 87.8% (inactive).
With `CC(C)(O)Cn1cc(-c2ccc3nc(OC4CC4)ccc3c2)c2c(N)ncnc21`, the growth is 73.8% (inactive) and 39.8% (inactive).
On to `Cc1cc(-c2ccc(NS(=O)(=O)c3ccccc3)c(C)c2)ccc1NS(=O)(=O)c1ccccc1`, for which the growth is 94.2% (inactive) and 111% (inactive).
Still for that read-out and setting: as for `Cc1nnc(NC/C=C/c2ccccc2)s1`, the figure is 88.7% (inactive) and 111% (inactive); as for `O=C(c1ccc(Cl)cc1)C(NCCO)c1ccc(Cl)cc1` (stereo not given), 87.5% (inactive).
For the compound `CCc1c(CC(=O)O)c2cc(C)ccc2n1Cc1ccc(Cl)cc1`, the growth was 94.7% (inactive) and 70.2% (inactive).
`CCOc1ccc2nc3cc(N)ccc3c(N)c2c1`: the growth was 23% (inactive) and 26.8% (inactive).
For the compound `O=C(CCl)c1ccc2c(c1)Nc1ccccc1S2`, the growth is 97.6% (inactive) and 99.8% (inactive).
Turning to `CCOc1ccc(Nc2c3ccccc3nc3ccccc23)cc1`, the growth is 92.5% (inactive) and 37.1% (inactive) and 42.1% (inactive).
For the compound `O=C(/C=C/c1ccccn1)c1ccccc1O`, the growth is 79.5% (inactive) and 72.2% (inactive).
Still for that read-out and setting: as for `ClC/C=C/CSc1ncnc2nc[nH]c12`, the figure is 91.9% (inactive) and 108% (inactive); as for `COc1ccc(/C(C#N)=C/c2ccccn2)cc1`, 112% (inactive) and 109% (inactive); as for `O=C(Nc1ccc(Br)cc1)c1cc(Br)ccc1O`, 20.2% (inactive) and -5.46% (active).
Same read-out and setting: as for `O=C1C2=C(C(=O)c3ccccc31)C(O)(S(=O)(=O)O)C(O)(S(=O)(=O)O)C1N=CC=CC21` (stereo not given), the figure is 42.1% (inactive) and 41.9% (inactive); as for `COc1ccccc1C(C)=O`, 107% (inactive) and 102% (inactive).
In the case of `Nc1ccc2ccc(N)cc2c1`, the growth was 86% (inactive).
The same measure, in the same setting: for `COc1ccc(CCN(C)CCCC(C#N)(c2ccc(OC)c(OC)c2)C(C)C)cc1OC` (stereo not given) the value was 90.8% (inactive) and 86.4% (inactive); for `CC1CCCc2sc3nc(NNC(=O)c4cnccn4)n(-c4ccccc4)c(=O)c3c21` (stereo not given), 4.44% (active) and 1.42% (active); for `CC12CCC(CC1)C(C)(C)O2`, 110% (inactive).
Take `Cn1c(=O)n(-c2ccc(C(C)(C)C#N)cc2)c2c3cc(-c4cnc5ccccc5c4)ccc3ncc21`: the growth is 1.69% (active) and 3.34% (active).
The same measure, in the same setting: as for `Cc1cccc(/C=C\C(=O)c2ccccc2)c1`, the figure is 98.5% (inactive) and 111% (inactive); as for `COc1ccc(NC(=S)Nc2ccccn2)cc1`, 97.9% (inactive).
With `CN1C(=O)C(N=Nc2ccc([N+](=O)[O-])cc2)SC1=S` (stereo not given), the growth was 41.1% (inactive) and 53.7% (inactive).
Same read-out and setting: for `CC(C)CNC(=O)c1ccccc1C(=O)NC1(C(=O)NCC(C)C)CCCC1` the value was 102% (inactive) and 95.6% (inactive).

The same test, now with this note: 50 µM.
Turning to `CC1(C)OB(c2ccc(Cn3cc(F)c(=O)[nH]c3=O)cc2)OC1(C)C`, the growth is 63.9% (inactive).

The same test, now with this note: 100 µM.
As to `CCc1ccccc1-n1c(N)c(C#N)c(-c2ccc(OC)c(OC)c2)c(C#N)c1=O`, the growth was -28.6% (active).
As to `COc1ccc(Cl)cc1C(=O)NCCc1ccc(S(=O)(=O)NC(=O)NC2CCCCC2)cc1`, the growth was 69.1% (inactive).

Values taken from PubChem BioAssay (NCI).
